Screening results (PubChem BioAssay)
HTR5A inv ctr: HTR5A inverse agonists in luminescence cell assay, primary screen, counter-screen for OPRM1-OPRD1 heterodimer inverse agonist project, full-deck HTS. inhibition, % at 9.3 µM. 340,000 compounds, 0.083% hits. HTR5A cell line, inverse agonism. 5-hydroxytryptamine receptor 5A (Homo sapiens), P47898; in the data active = inhibition mostly above about 23%, no sharp cut-off; inactive = mostly below about 18%;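 also: 0% = cells with DMSO and 100% = no-cell wells with DMSO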
MOR-DOR inv ag: inverse agonists of MOR-DOR heterodimerization, primary screen, cell-based, luminescence; 340,000 compounds, 0.21% hits; inhibition, % at 9.3 µM; AID 504357, 2011; Mu-type opioid receptor (Homo sapiens) + Delta-type opioid receptor (Homo sapiens), …; cell-based MOR-DOR heterodimer luminescence, inverse agonism; in the data active = inhibition above about 22%, passing the limit was not always enough;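 also: 0% = cells with DMSO and 100% = wells without cells with DMSO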
HTR5A ag ctr: HTR5A agonists in luminescence cell assay, primary screen, counter-screen for OPRM1-OPRD1 heterodimer agonist project, full-deck HTS | 5-hydroxytryptamine receptor 5A (Homo sapiens), P47898 | 340,000 compounds, 0.61% hits | activation, % at 9.3 µM | cell-based; in the data active = activation mostly above about 9.5%, no sharp cut-off; inactive = mostly below about 7.6%;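 also: 0% = cells with vehicle only and 100% = reference agonist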
beta cell repl: inducers of MIN6 beta-cell proliferation, primary screen, ATP luminescence, uHTS; 330,000 compounds, 0.29% hits; proliferation, % at 10 µM; MIN6 cells proliferation, ATPlite luminescence, 48 h; cells starved in 0.2% serum; 100% = growth in 10% serum;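 active = compounds whose signal lies at least 3.5 SD above the mean of all wells on their plate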;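 also: 0% = DMSO-treated cells in low-serum medium and 100% = 10% serum control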
OPRM1-OPRD1 ag: agonists of OPRM1-OPRD1 heterodimerization, primary screen, cell-based, luminescence; Mu-type opioid receptor (Homo sapiens) + Delta-type opioid receptor (Homo sapiens), …; cells; activation, % at 9.3 µM; 340,000 compounds, 0.3% hits; in the data active = activation above about 18%;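 also: 0% = vehicle-treated cells and 100% = reference agonist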
pCIP destab: p/CIP-EGFP fusion destabilizers, primary screen, fluorescence, F442A cells; Q05BA5; 16 h; decrease of EGFP signal, % at 10 µM; 290,000 compounds, 0.01% hits; AID 1984, 2009;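 active = EGFP signal decrease of at least 30% at 10 µM or well 3 SD below plate mean, unless failing retest; inactive = the rest, including hits failing retest or dose response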
The depositor's hits bear a star; x = not tested or not shown. Compounds with a hit are over-represented: about 1.4% of the library has one in this group of screens.

SMILES	HTR5A inv ctr	MOR-DOR inv ag	HTR5A ag ctr	beta cell repl	OPRM1-OPRD1 ag	pCIP destab
O=C(CCl)N=c1sccn1Cc1ccccc1Cl	-251.8	-329.9	85.0*	-6.1	66.2*	-4.3
CCN(CC)c1ccc(/C=N/N2CCN(Cc3ccc(Cl)cc3)CC2)c(O)c1	-39.5	12.9	12.6*	-4.7	-2.5	-6.2
O=C(c1ccc2c(c1)OCO2)C1CCCN(Cc2ccccc2OC(F)F)C1 (stereo unspecified)	-3.4	-44.7	12.5*	-2.4	8.3	0.2
N/C(Cc1ccc(Cl)cc1)=N\OC(=O)c1ccc2ccccc2c1	-80.6	-159.7	33.6*	-2.7	27.1*	-1.0
COC(=O)C1=C(O)CSC1=Nc1cccc(C(F)(F)F)c1	-0.8	12.9	13.8*	-1.5	-2.6	0.5
CCn1c(C)nc2cc(C(=O)N/N=C(\C)c3ccccc3O)ccc21	-25.9	8.5	10.4*	-1.7	-1.8	8.4
O=C(O)c1ccc(N/N=C/c2ccc(-c3ccccc3)cc2)cc1	-10.3	6.7	13.4*	x	-1.3	12.2
O=C(/C=C/c1ccccc1)C1=C(O)C(=O)N(CCO)C1c1cccc([N+](=O)[O-])c1 (stereo unspecified)	x	x	x	4.6	x	-3.7
O=C(CSC1CN(C(c2ccccc2)c2ccccc2)C1)N/N=C/c1ccc(Cl)cc1Cl	3.1	6.2	12.2*	-3.7	-1.2	-5.2
O=C(NCc1ccccc1Cl)c1ccc(S(=O)(=O)N2CCCC2)cc1	4.0	19.7	11.3*	-2.9	-5.0	x
COc1cccc(CNC(=O)CCS(=O)(=O)c2cccc3nonc23)c1	20.0	-2.9	13.5*	-3.3	0.5	0.1
CC1CCCN(C(=O)c2cccc(S(=O)(=O)N3CCCC3)c2)C1 (stereo unspecified)	8.5	0.3	-3.4	-1.9	-0.1	x
O=C(CSc1nnc(SCc2ccccc2)s1)N/N=C/c1ccc(Cl)cc1Cl	-6.3	16.7	-4.3	-2.4	-3.2	8.8
O=C1NC(=O)C2(CCCCC2C2CCCCC2)N1 (stereo unspecified)	1.6	7.3	-0.4	x	-1.4	x
O=C(N[C@@H](Cc1ccccc1)C(=O)OCc1ccccc1)c1nc[nH]c1C(=O)N1CCN(c2ccccc2)CC1	-31.9	-15.7	13.1*	-8.6	2.9	-10.3
COCCNC(=O)C1CCC(CNS(=O)(=O)c2ccc3c(c2)CC(C)N3C(=O)C2CC2)CC1 (stereo unspecified)	16.7	16.8	12.4*	1.1	-3.2	-1.9
Cc1ccc2c(c1)c1c3n2CCCNC3CCC1 (stereo unspecified)	10.0	-14.8	10.4*	-2.4	3.0	4.0
O=C(Cc1cccc(NC(=O)C2CCN(C(=O)CCc3ccccc3)CC2)c1)Nc1cccc(C(=O)N2CCCCC2)c1	-5.3	2.6	1.4	x	-0.6	x
COc1ccc(NC(=O)c2ccc3ccccc3n2)cc1S(=O)(=O)N1CCCCC1	-17.6	9.5	1.8	-1.0	-1.7	-5.5
Cc1ccc(NC(=S)NNC(=O)Nc2ccccc2)cc1	29.4*	33.7*	-11.4	0.6	-5.8	-9.2
CC(=O)c1ccc(NC(=O)CNCC(c2ccccc2)N(C)C)cc1 (stereo unspecified)	-5.6	-4.6	-2.9	-1.6	0.9	-6.9
O=C(Cn1ccc(NC(=O)OCc2ccccc2)nc1=O)NCCc1c[nH]c2ccccc12	0.6	-1.1	10.6	-0.3	0.2	x
O=C(NC1CCN(Cc2ccc(Cl)cc2)CC1)c1cn(-c2ccccc2)nc1-c1cccnc1	3.0	-4.7	-1.2	-8.0	1.2	x
CCN(C[C@H]1N[C@@](CC)(C(=O)OC)[C@H]2C(=O)N(C)C(=O)[C@@H]12)C(=O)COC	2.5	19.1	-0.7	1.0	-4.1	x
COc1ccc(-c2ccc(SCC(=O)N3CCCC3)nn2)cc1OC	-20.3	-0.3	10.5*	5.1	0.1	-7.4
O=C(c1cc2ccccc2o1)N1CCN(Cc2ccc3c(c2)OCO3)CC1	-10.6	8.9	11.2*	-4.2	-2.7	-22.1
O=c1c2cc(Cl)ccc2[nH]c(=S)n1Cc1ccco1	-14.2	-45.0	-2.2	-4.8	8.3	-8.3
